Results taken from PubChem BioAssay AID1259309 (ICCB-Longwood Screening Facility, Harvard Medical School, 2017).
“And” between values parts separate entries of the source, which are not always exact repeats. Equal entries are not always repeated. About 1,800 (0.55%) of roughly 330,000 compounds were called active. For the sample, actives were picked, then their nearest neighbours and some compounds at random. Unmarked numbers belong to inactive results. Cut-off read from the data, not from the text of the source: active = growth inhibition above about 68%; inactive = the rest.

Assay: growth inhibition of ugtP-null S. aureus, primary screen, RN4220 ugtP deletion, OD600 (AID 1259309);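 note: plate controls were untreated wells for no effect and antibiotic for full effect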
Settings: 16 h, active compounds read high

Compound | growth inhibition
CC(C)(C)OC(=O)NC(Cc1ccccc1)C(=O)NC(CO)C(O)C1CC1C(=O)NC1CC1 (centres undefined) | -0.531%
COc1ccc(C2C3=C(CCCC3=O)N(CC(=O)O)C3=C2C(=O)CCC3)cc1 | 7.87%
NC(=O)C1CCN(C(=O)COc2cccc3cccnc23)CC1 | -13.3%
O=C(CNC(=O)c1ccc(-c2ccccc2)cc1)OCc1ccc(Cl)cc1 | 19.4%
O=C1C2N=NN(CC(=O)N3N=C(c4cccc5ccccc45)CC3c3ccccc3)C2C(=O)N1c1ccccc1 (centres undefined) | -9.34%
C=C(C)C(=O)Nc1cccc(C2=NOC3(C2)CC(C(N)=O)N(C(=O)c2ccccc2)C3)c1 (centres undefined) | 0.731%
O=S(=O)(c1ccccc1)c1nc(-c2ccccc2)oc1NCCCN1CCOCC1 | 2.69%
Cc1[nH]n(-c2cccc(Cl)c2)c(=O)c1-c1ccc(Cl)cc1 | 87.7% (active)
COc1ccc(CN(Cc2ccc(OC)cc2)C(=O)c2cccs2)cc1 | 43.4%
CCc1ccc(NC(=O)c2ccc(Cn3cc([N+](=O)[O-])cn3)cc2)cc1 | 5.62%
CC(Cc1ccccc1)=NNC(=O)CNC(=O)Cc1ccccc1 | 2.62%
Cn1c2ccccc2c2nnc(NN=Cc3ccc(O)cc3)nc21 | 3.8%
Cc1ccc(CON=CCc2snc(Sc3ncc(C(F)(F)F)cc3Cl)c2C#N)cc1 | 28%
Cc1cc(C)n(C(=O)CCNC(=O)c2ccccc2Cl)n1 | -2.2%
COc1cc(C(=O)NN=Cc2cc([N+](=O)[O-])cs2)cc(OC)c1OC | 2.4%
CCOC1OC(C(=O)N2CCN(Cc3ccc4c(c3)OCO4)CC2)=CC(c2cn(C(C)=O)c3ccccc23)C1CCCO (centres undefined) | -12.6% and 8.11%
COc1ccc(C=NNC(=O)c2ccccc2OC)cc1COc1ccccc1[N+](=O)[O-] | 4.98%
CCc1nnc(NN=Cc2c(Cl)cccc2Cl)n1N | -4.51%
O=C(NN=Cc1ccc(F)cc1)c1ccc(F)cc1 | 3.85%
CCOC(=O)C1(CCOc2ccccc2)CCN(Cc2cc(OC)c(O)cc2Cl)CC1 | 4.94%

Compound | growth inhibition
O=S(=O)(C=Cc1ccccc1)N1CCN(c2nc(-c3cccnc3)nc3ccccc23)CC1 | -1.02%
OCCC1CC(O)C(O)[C@]2(OCCCc3ccccc32)O1 (some centres undefined) | 4.16% and 2.75%
NC(=O)C(=Cc1ccccc1)NC(=O)C=Cc1ccccc1 | -1.58%
Cc1c(N2C(=O)CSC2=NN=Cc2ccccc2O)c(=O)n(-c2ccccc2)n1C | 7.58%
COc1ccc(C2=NN(c3nc4ccccc4s3)C(=O)C2)cc1 | 99% (active)
O=C(CON=Cc1c(Cl)cccc1Cl)NNC(=O)c1cccc(Cl)c1 | 2.89%
COc1cc(C=Nn2c(C)nc3ccccc3c2=O)ccc1O | 2.48%
Cc1cc(C)c(C#N)c(SCC(=O)Nc2ccccc2)n1 | -0.258%
CCOc1ccc(-c2c(C(=O)NN=C(C)c3ccccc3OC)nnn2-c2nonc2N)cc1 | 7.28%
COc1ccccc1CN(C)C(=O)c1cc2ccccc2o1 | 9.31%
O=c1c2ccccc2nc(/C=C/c2ccc(F)cc2)n1-c1ccccc1O | 97.9% (active)
Cc1c(CCO)sc[n+]1CC(=O)OC12CC3CC(CC(C3)C1)C2 | 7.76%
Cc1cc(N=Nc2ccc3ccccc3c2)ccc1O | 100% (active)
Cc1ccc(NCC(=O)NN=Cc2ccc([N+](=O)[O-])o2)cc1 | 26.7%
OCc1nc(CO)n(Cc2ccccc2)n1 | 13.4%
Cc1csc(Nc2ccc(Cl)cc2)[n+]1-c1ccc(Cl)cc1 | 94.3% (active)
CC(=NNC(=O)c1nnn(-c2nonc2N)c1-c1cccs1)c1ccc(O)cc1 | -2.71%
COc1ccc(C=NNC(=O)CCc2n[nH]c(=O)[nH]c2=O)cc1OC | -0.0548%
CC(=O)CC1c2cc(C(F)(F)F)ccc2S(=O)(=O)N1C1CCCC1 (centres undefined) | -1.55%
COc1ccc(Cl)cc1NC(=O)CN(C)C(=O)c1cc2ccccc2cc1OC | -3.53%

Compound | growth inhibition
CCCn1c(=O)c(C(=O)Nc2cc(C)ccn2)c(O)c2ccccc21 | 11.7%
CCc1ccc2c(c1)C1(NN=C(c3ccccc3)S1)C(=O)N2 (centres undefined) | 95.8% (active)
COc1ccc(/C=C/C(=O)c2cc(Br)ccc(=O)c2O)cc1 | 95.4% (active)
COc1ccc(C=NNC(=O)c2cccc3ccccc23)c(OC)c1OC | 7.75%
COc1ccc(OC)c(C=NNC(=O)c2ccc(-c3ccccc3)cc2)c1 | 1.81%
O=C(O)CCC(=NNC(=O)c1cn(-c2ccccc2)nc1-c1ccccc1)C(=O)O | 0.633%
CC1(C)SC2C(NC(=O)COc3ccccc3)C(=O)N2C1C(=O)O (centres undefined) | 101% (active)
COC(=O)c1ccc(-c2c(-c3ccccc3)ncc3cc(OC)c(OC)cc23)cc1 | 97.6% (active)
CSCCC(NC(=O)c1ccc(Cl)cc1Cl)C(=O)NNC(=O)c1csc(N2CCOCC2)n1 (centres undefined) | 6.67%
O=C(CN1CCCCC1)Nc1ccc(Br)cc1C(=O)c1ccccc1Cl | 88.6% (active)
O=C(O)c1ccc(NC(=NS(=O)(=O)c2ccc(Cl)cc2)c2ccccc2)cc1 | 4.64%
O=C1C=C(c2cccc(CO)c2)CC(c2ccc(Cl)cc2)C1 (centres undefined) | 7.76%
COc1ccc2c(C)cc3nnnn3c2c1 | 3.97%
COc1ccccc1C(=O)NC(=S)Nc1ccccc1N1CCCCC1 | 93.3% (active)
O=C(CN1CCCCCC1)Nc1ccc(Br)cc1[N+](=O)[O-] | 5.98%
O=c1ccnc(Nc2ccc(Cl)cc2)[nH]1 | -0.107%
CSc1sccc1C=NNC(=O)c1ccncc1 | -0.193%
CC(C)c1ccc2c(c1)c(SC(C)(C)C)c(CC(C)(C)C(=O)O)n2Cc1ccc(Cl)cc1 | 101% (active)
Cc1ccc(C=NNC(=O)CSc2nc3ccccc3n2C)s1 | 0.402%
